PubChem BioAssay (NCI)
About 83,000 compounds went through this panel and 20% of them were active in at least one assay; those are over-represented in the sample as a whole.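 Each cell line was grown in a 96-well plate and treated with one concentration of compound for 48 hours. Values below 10 were considered active.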 Values without a mark were called inactive. Active and inactive are the calls of the source.

What was measured:
Experiment in all cases: NCI-60 one-dose screen, 48 h (100 = growth as untreated, 0 = no growth, -100 = all killed)
Settings in all cases: 10 µM unless noted
HCT-15 colon = test system: HCT-15 colon
HT29 colon = test system: HT29 colon
SNB-75 CNS = test system: SNB-75 CNS
SNB-19 CNS = test system: SNB-19 CNS
U251 CNS = test system: U251 CNS
PC-3 prostate = test system: PC-3 prostate
SK-MEL-5 melanoma = test system: SK-MEL-5 melanoma
UACC-62 melanoma = test system: UACC-62 melanoma
LOX IMVI melanoma = test system: LOX IMVI melanoma
SK-MEL-28 melanoma = test system: SK-MEL-28 melanoma
SK-MEL-2 melanoma = test system: SK-MEL-2 melanoma
EKVX NSCLC = test system: EKVX NSCLC
SN12C renal = test system: SN12C renal
UO-31 renal = test system: UO-31 renal
TK-10 renal = test system: TK-10 renal
ACHN renal = test system: ACHN renal
CAKI-1 renal = test system: CAKI-1 renal
A498 renal = test system: A498 renal
CCRF-CEM leukemia = test system: CCRF-CEM leukemia
MOLT-4 leukemia = test system: MOLT-4 leukemia

Row | Compound | growth (HCT-15 colon) | growth (HT29 colon) | growth (SNB-75 CNS) | growth (SNB-19 CNS) | growth (U251 CNS) | growth (PC-3 prostate) | growth (SK-MEL-5 melanoma) | growth (UACC-62 melanoma) | growth (LOX IMVI melanoma) | growth (SK-MEL-28 melanoma) | growth (SK-MEL-2 melanoma) | growth (EKVX NSCLC) | growth (SN12C renal) | growth (UO-31 renal) | growth (TK-10 renal) | growth (ACHN renal) | growth (CAKI-1 renal) | growth (A498 renal) | growth (CCRF-CEM leukemia) | growth (MOLT-4 leukemia)
1 | COc1ccc2nc3c(cc2c1)C(=O)CC(c1ccccc1)C3 (stereo not given) | 24.8% | 9.97% (active) | -9.09% (active) | 34.3% | 45% | 28.8% | 30.2% | 36.9% | 36.1% | 54.6% | 70% | 44.5% | 40.7% | 34.5% | 64% | 43.9% | 31.3% | -13.5% (active) | 10.7% | 17.8%
2 | CCN(CC)c1ccc(/C=C/c2ccc3cc(C)ccc3[n+]2CC)cc1 | 13.3% | -14.4% (active) | 7.55% (active) | 24.8% | 9.59% (active) | -0.319% (active) | -97.5% (active) | 1.47% (active) | -8.32% (active) | 2.66% (active) | -32.3% (active) | 11.8% | 14.2% | 5.46% (active) | -4.22% (active) | 0.905% (active) | 15.7% | 5.43% (active) | 6.14% (active) | -15.3% (active)
3 | CC[C@@](C)(NC(=O)[C@H](C)NC(=O)CCNC(=O)C(C)(C)NC(=O)[C@H](C)NC(=O)[C@@H]1CCCN1C(=O)[C@@](C)(CC)NC(=O)[C@H](Cc1ccccc1)NC(=O)C1CCCN1C(=O)C(C)(C)NC(=O)C1CCCN1C(=O)C(C)(C)NC(C)=O)C(=O)NCCC(=O)N[C@@H](CC(C)C)C(=O)NC(C)(C)C(=O)NCCC(=O)N[C@@H](CC(C)C)C(=O)NC(C)(C)C(=O)NC(C)(C)C(=O)N[C@@H](CC(C)C)C(=O)NCCC(=O)NCO (stereo not given in full) | -99.4% (active) | -70.8% (active) | -96.4% (active) | -87.2% (active) | -99.1% (active) | -94.6% (active) | -100% (active) | -75.3% (active) | -100% (active) | -84.1% (active) | -89% (active) | -100% (active) | -76.7% (active) | -90.7% (active) | -98.9% (active) | -90.1% (active) | -98.2% (active) | -97.4% (active) | -61.1% (active) | -61.1% (active)
4 | CN(C)c1cc(NN=C(c2ccc(O)cc2)c2ccc(O)cc2)c([N+](=O)[O-])cc1[N+](=O)[O-] | 46.4% | 114% | 98% | 67.7% | 70.8% | 87.8% | 26% | 71.7% | 43.7% | 81.5% | -12.1% (active) | 94.2% | 93.8% | 1.38% (active) | 136% | 50.1% | 74.8% | 135% | 107% | 97.6%
5 | CCCCOC(=O)c1c(C)[nH]c(/C=C2\N=C(c3ccc[nH]3)C=C2OC)c1C | -1.74% (active) | 1.64% (active) | -20% (active) | 26.6% | 1.25% (active) | 13.9% | -98% (active) | -28% (active) | -65.8% (active) | -14% (active) | -64.6% (active) | -8.89% (active) | 8.83% (active) | -72.2% (active) | 9.12% (active) | -40.4% (active) | -29.2% (active) | -13.4% (active) | 12.6% | 8.13% (active)
6 | Cc1ccccc1-n1nnc(C(=O)Nc2nc3ccc(F)cc3s2)c1C | 61.1% | 73.2% | 64% | 63.7% | 76.8% | 47.5% | 24.5% | 59.2% | 75% | 57.3% | 65.3% | 64.9% | 68.6% | 58% | 71.4% | 64.7% | 49.6% | 31.4% | 66.5% | 43.7%
7 | CCOC(=O)c1nc2c3ccccc3ccn2c1C(=O)OC | 97% | 90.1% | 78.9% | 91.4% | 96.2% | 105% | 96.6% | 89.4% | 109% | 96.5% | 102% | 80.2% | 96.9% | 91.7% | 81.1% | 94% | 97.2% | 64% | 88.2% | 84.5%
8 | O=C(O)c1cccc(CN2CCN(c3cc4c(cc3F)c(=O)c(C(=O)O)cn4C3CC3)CC2)c1O | 104% | 102% | 92.2% | 99.2% | 96.2% | 93.7% | 102% | 102% | 97.9% | 106% | 101% | 100% | 102% | 81.6% | 96.6% | 103% | 88.7% | 106% | 101% | 105%
9 | Cc1ccc(S(=O)(=O)NCCCNc2nccc(-c3c(-c4cccc(F)c4)nc4occn34)n2)cc1 | 73.4% | 27.8% | 73.5% | 90.7% | 70.6% | 44.3% | 67.2% | 58.6% | 57.9% | 95.9% | 87.8% | 78.7% | 70.1% | 43.6% | 79.8% | 80.9% | 53.4% | 57.5% | 42.2% | 27%
10 | C[C@@H]1C[C@H]2C(=O)O[C@@H](C)[C@H](NC(=O)[C@H](Cc3cc(F)cc(F)c3)NC(=O)Nc3ccc(C4CC4)cc3F)C(=O)N3CCC[C@H]3C(=O)N3CCCC[C@H]3C(=O)N[C@@H](C)C(=O)N2C1 | 6.12% (active) | 10.5% | 6.49% (active) | 15.8% | 20.3% | 12% | -47.6% (active) | 3.87% (active) | 19.2% | 18.3% | 16.7% | 26.6% | 15.8% | 8.68% (active) | 38.4% | 11.5% | 8.8% (active) | -5.24% (active) | 39.9% | 28.6%
11 | N#C/C(C(=O)c1ccccc1)=C1/C(=O)Nc2ccc(F)cc21 | 106% | 116% | 78.3% | 98.4% | 104% | 93.3% | 103% | 92.7% | 100% | 108% | 108% | 94.2% | 98% | 74% | 122% | 92.6% | 86.3% | 81.1% | 116% | 104%
12 | CC(C)OC(=O)Nc1cc(F)c(F)cc1F | 98.1% | 99.3% | 96.3% | 102% | 99.3% | 99.8% | 102% | 96.6% | 109% | 96% | 95.4% | 94.1% | 102% | 86.1% | 96.3% | 101% | 97.1% | 93.6% | 103% | 103%
13 | Nc1cc(Cl)cc2cccnc12 | 103% | 101% | 79.9% | 109% | 111% | 87.5% | 101% | 103% | 88.1% | 113% | 119% | 102% | 91.1% | 67.9% | 109% | 102% | 101% | 116% | 55.7% | 77.8%
14 | COc1cc(OC)c(/C=C/C(=O)c2c(N)cc(OC)cc2OC)c(OC)c1 | 21.2% | 3.5% (active) | 23.5% | 27.9% | 11.9% | 11.8% | 17% | 9.68% (active) | 23.2% | 61% | 12.4% | 49.3% | 37% | 43.7% | 44.3% | 36.6% | 12.3% | -11.4% (active) | 12.3% | 35.8%
15 | C=C(C)[C@@H]1CC[C@]2(C(=O)OC)CC[C@]3(C)[C@H](CC[C@@H]4[C@@](C)(CCc5nn[nH]n5)[C@H](C(=C)C)CC[C@]43C)[C@@H]12 | 6.32% [100 µM] (active) | -16.1% [100 µM] (active) | -77.8% [100 µM] (active) | -5.69% [100 µM] (active) | -26.5% [100 µM] (active) | 5.02% [100 µM] (active) | -73.7% [100 µM] (active) | -72.8% [100 µM] (active) | -90.9% [100 µM] (active) | -63% [100 µM] (active) | -60.8% [100 µM] (active) | 0.298% [100 µM] (active) | -45.6% [100 µM] (active) | -88.5% [100 µM] (active) | 8.06% [100 µM] (active) | 3.75% [100 µM] (active) | -17.2% [100 µM] (active) | -61.5% [100 µM] (active) | 1.92% [100 µM] (active) | 0.832% [100 µM] (active)
